# Shown are actives, neighbours in structure and some others; about 7.5% of the full set was active somewhere.
# SMN2 splice enh – enhancers of SMN2 splice variant expression; HEK293 SMN2-luciferase splicing reporter, luminescence, 30-36 h; Potency, µM (highest dose often 46.1 µM), inactives show at the highest dose activity change, positive = activation, actives largely listed as activators; 210,000 tested, 2.8% active; further: % of control where 0% means no effect; nearly all actives have a fitted effect of over 55% in size
#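 qHTS luciferase splicing reporter: luminescence rises when SMN2 exon 7 is included in transfected HEK293 cells. Compound exposure lasted 30-36 h at 37C, with 4.5 mM final sodium butyrate as control, followed by a ONE-Glo read.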
# FLuc counter – inhibits or activates purified firefly luciferase, miR-21 counter-screen. Potency, µM (titrated, usually from 57.5 µM), for the others: at the top dose activity change, negative = inhibition, most hits filed as inhibitors. purified FLuc, Km substrates, luminescence inhibition. P08659. 360,000 tested, 6.9% active. AID 588342;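 further: plate controls were vehicle for no effect and reference inhibitor for full effect; nearly all actives have a fitted effect of over 55% in size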
# Target sequence (P08659 whole entry, looked up): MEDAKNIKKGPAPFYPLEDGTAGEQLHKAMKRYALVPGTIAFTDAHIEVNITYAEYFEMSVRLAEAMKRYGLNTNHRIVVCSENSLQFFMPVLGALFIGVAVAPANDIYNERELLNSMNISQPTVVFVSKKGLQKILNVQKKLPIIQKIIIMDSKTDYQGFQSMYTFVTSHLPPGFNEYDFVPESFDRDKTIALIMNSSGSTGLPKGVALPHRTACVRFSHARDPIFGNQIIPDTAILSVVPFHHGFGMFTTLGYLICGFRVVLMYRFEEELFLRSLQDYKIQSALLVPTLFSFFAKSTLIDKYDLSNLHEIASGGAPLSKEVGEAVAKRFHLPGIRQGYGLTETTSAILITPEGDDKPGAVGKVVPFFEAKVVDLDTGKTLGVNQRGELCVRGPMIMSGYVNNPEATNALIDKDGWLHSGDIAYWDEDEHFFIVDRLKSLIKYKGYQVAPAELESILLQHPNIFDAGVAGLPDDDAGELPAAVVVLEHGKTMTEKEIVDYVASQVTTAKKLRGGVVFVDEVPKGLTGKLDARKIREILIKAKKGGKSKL
#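 Biochemical qHTS of compounds, final roughly 60 µM downward over six points, against 10 nM purified firefly luciferase using Km concentrations of substrates (10 uM D-luciferin, 10 uM ATP) in Tris acetate pH 7.5 buffer; luminescence output.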
# NPC1 prom act – activators of NPC1 promoter | Huh7 NPC1 promoter luciferase reporter, 24 h | Potency, µM (highest dose often 9.22 µM), for the others: top-dose activation, most hits filed as activators | 320,000 tested, 2.4% active; further: % of control where 0% means no effect; nearly all actives have a fitted effect of over 60% in size
#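 Luminescence from an NPC1 promoter-driven luciferase reporter in stably transfected Huh7 cells was measured after 24 h compound treatment at 37 °C, followed by 10 min ambient incubation with luciferase detection reagent.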
# Rab9 promoter act – activates the Rab9 promoter. Potency, µM (doses to about 9.22 µM), inactives show top-dose activation, negative = inhibition, hits mostly activators. 320,000 tested, 2.8% active. Huh7 Rab9 promoter-luciferase reporter, luminescence, 24 h; further: % of control where 0% means no effect; nearly all actives have a fitted effect of over 60% in size
#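 Huh7 reporter line, Rab9 promoter upstream of luciferase. Compound exposure 24 h at 37 °C in reduced-serum medium with 10% FBS. Read-out: luminescence.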
# ELG1 genotox – inducers of genotoxicity in HEK293T ELG1-luciferase cells; AID 504466; HEK293T ELG1-luciferase reporter, luminescence, 16 h; Potency, µM (top dose mostly 46 µM), without a hit: at the highest dose activity change, positive = activation, usual class: activators; 330,000 tested, 1.3% active; further: % of control where 0% means no effect; nearly all actives have a fitted effect of over 60% in size
#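 Cells (2,000/well) expressing the ELG1-luciferase fusion are dosed by pin tool and kept 16 hr at 37 °C, 5% CO2. Signal comes from ONE-Glo luciferase reagent after 30 min at room temperature.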
# Numbers without * were called inactive; u = inconclusive; x = not tested or not shown; [ ] = remark or other dose. The call rests on the fitted dose curve; in most records, active means well fitted curve in the direction sought with a large enough effect; inconclusive means small, poorly fitted or top-dose-only effect, or another doubt; inactive means no such curve, though single readings can be large; an effect the other way counts as inactive or inconclusive. Potency means the concentration at half of the fitted maximal effect.
SMILES,SMN2 splice enh,FLuc counter,NPC1 prom act,Rab9 promoter act,ELG1 genotox
CC(=O)Nc1ccc(/C(C)=N/NC(=O)c2ccccc2Cl)cc1,7%,-17%,9%,1%,11%
Cn1cc(Cl)c(C(=O)N/N=C/c2ccc(OS(=O)(=O)c3ccccc3)cc2)n1,-3%,24µM*,4%,0%,-9%
CC(=O)Cc1nsc(NC(=O)c2ccc(-c3cc(C(F)(F)F)ccc3Cl)o2)n1,u,-18%,-14%,-16%,-12%
O=C(/C=C/c1ccc2ccccc2n1)c1cc(Cl)ccc1O,x,4.8µM*,9%,-2%,11%
O=C(Nc1ccccc1)Nc1ccc(C(=O)N2CCCC2)cc1,6.3µM*,2.4µM*,0.56µM*,0.35µM*,u
O=C(c1ccc2c(c1)N(Cc1ccccc1F)C(=O)c1ccccc1S2(=O)=O)N1CCN(c2ccccn2)CC1,-5%,1%,x,x,x
COc1cc(/C=N/NC(=O)c2ccc3c(c2)OCCO3)cc(Cl)c1O,x,13µM*,22%,2%,10%
CCCn1c(C)nc2c(N3CCC(N(C)C)C3)nc(C)nc21 (configuration not stated),13%,x,x,x,x
CCC(=O)Nc1ccc2c(c1)OCCO2,-2%,-1%,-5%,0%,1%
N#C/C(=C\c1cccc(OCC(=O)O)c1)c1nc2ccccc2[nH]1,x,17µM*,-4%,13%,2%
O=C(O)CCc1ccc(S(=O)(=O)Nc2ccccc2C(=O)NCCc2ccccc2)cc1,x,19µM*,2.2µM*,3.2µM*,u
N/C(=N\OC(=O)C(c1ccccc1)c1ccccc1)c1cccnc1,-6%,0%,1%,-2%,1%
CC(=O)c1cccc(OCc2cc(C(=O)N3CC4C[C@@H]5CC3C[C@H](C4)C5)no2)c1,x,u,-4%,-4%,5%
C=CCc1ccc(OCc2ccc(C(=O)Nc3ccc(NC(C)=O)cc3)o2)c(OC)c1,2.8µM*,u,1.1µM*,0.4µM*,12%
COc1ccc(C(CC(=O)O)NS(=O)(=O)c2ccc3c(c2)N(C(C)=O)CC(C)O3)cc1 (configuration not stated),x,3%,1%,-1%,0%
CC(C)(C)n1ncc2c(=O)n(CC(=O)NCc3ccc(F)cc3)cnc21,8.9µM*,4.3µM*,0.5µM*,0.35µM*,4.1µM*
COc1cc(/C=C2\SC(=S)N(NC(=O)c3ccccc3OC)C2=O)ccc1O,x,4.3µM*,-4%,-3%,4%
CN(C)S(=O)(=O)c1ccc(NC(=O)Cc2ccc(S(=O)(=O)N3CCOCC3)s2)cc1,-6%,-3%,0%,1%,-5%
CCS(=O)(=O)Nc1ccc2c(c1)N(C(C)=O)c1ccccc1CC2,17%,-1%,0%,2%,0%
COC(=O)c1sccc1N/N=C/c1cccc(OC)c1O,0.56µM*,0.95µM*,3.5µM*,3.2µM*,u
C/C(=N\Nc1nnc(-c2ccccc2)c(-c2ccccc2)n1)c1cccc([N+](=O)[O-])c1,8%,13µM*,29%,0%,21µM*
Cc1ccc(N=CC=C2OC(C)(C)C(C)(C)O2)cc1,-4%,7.6µM*,-4%,-4%,2%
CCOc1ccc(OCC(=O)N(CCC2=CCCCC2)c2c(N)n(Cc3ccccc3)c(=O)[nH]c2=O)cc1,x,11%,1%,-3%,-31%
Cc1ccsc1/C=C/c1ccc2ccccc2n1,0.89µM*,1.7µM*,2µM*,2.2µM*,u
CC(=O)NS(=O)(=O)c1ccc(NC(=O)c2cc(-c3cccs3)nc3ccccc23)cc1,0%,u,0%,0%,0%
SMILES,SMN2 splice enh,FLuc counter,NPC1 prom act,Rab9 promoter act,ELG1 genotox
Cc1cccnc1NC(=S)NC(=O)c1cccs1,3.2µM*,13µM*,u,3.5µM*,u
CNC(=O)COC(=O)/C=C/c1cn(-c2ccccc2)nc1-c1ccc2c(c1)OCCO2,-32%,-16%,-4%,18%,-4%
O=C(OCc1ccccc1)c1ccccc1O,1%,x,x,x,x
Cc1cc(OCCCC(=O)N2CCCCC2)cc(C)c1Cl,-27%,0%,0%,-7%,u
O=C(Nc1nnc(SCC(=O)N2CCCc3ccccc32)s1)c1ccccc1,11µM*,1.5µM*,u,u,12%
CC1=NN(C(N)=S)C(=O)C1N=Nc1cccc2ccccc12 (configuration not stated),u,17µM*,u,u,u
COc1ccc(CCNC(=O)COC(=O)/C=C/c2ccc(OC)cc2OC)cc1,x,x,x,x,0%
CS(=O)(=O)Nc1cccc(C2=NN(C(=O)c3ccco3)C(c3ccco3)C2)c1 (configuration not stated),x,17µM*,-15%,-2%,-5%
COc1ccc(-n2c(C)cc(C(=O)CCl)c2C)cc1,0%,-9%,-19%,-38%,u
O=C(Nc1ccc2c(c1)OCCO2)c1cnn(-c2ccccc2)n1,x,4.8µM*,u,2.8µM*,u
CCOc1ccc(N(CC(=O)Nc2ccc(C)c(C)c2)S(C)(=O)=O)cc1,x,11µM*,2.8µM*,u,u
Cc1ccc2nc(-c3ccc(Cl)c(NC(=O)COc4ccc(C(C)C)cc4)c3)oc2c1,17%,11µM*,x,x,x
CC(=O)c1c(C)[nH]c(C(=O)Nc2ccc(C)c(S(=O)(=O)Nc3ccc(C)cc3C)c2)c1C,x,-2%,-6%,11%,-9%
O=C(c1cc(-c2cccc(O)c2)on1)N1CCCC1,x,6µM*,u,u,7.3µM*
COC(=O)c1cccc(NC(=O)c2cc(OC)c(OC)c(OC)c2Br)c1,u,-7%,0%,1%,-4%
CCOc1ccc(/C=C2/SC(=S)N(CCC(=O)Nc3ccc(C(=O)O)cc3)C2=O)cc1,x,1.2µM*,1%,0%,u
COc1cccc(N/C=C/C(=O)c2ccc(C)cc2)c1,x,0.24µM*,0.45µM*,0.5µM*,1.5µM*
Nc1c(N(Cc2ccccc2)C(=O)COc2cccc(Cl)c2)c(=O)[nH]c(=O)n1Cc1ccccc1,x,-1%,-5%,-2%,4%
CC1(C)CC(=O)c2ccc(OCc3ccc([N+](=O)[O-])cc3)cc2O1,x,6µM*,2.5µM*,2.5µM*,u
Cc1ccc(CC(=O)Nc2nc3c(s2)CCCC3)cc1,x,u,9%,8%,26%
CC1CN(C(=S)NC(=O)c2cccc([N+](=O)[O-])c2)CC(C)O1 (configuration not stated),-18%,11%,1%,1%,0%
Cc1ccccc1NC(=O)CC1(c2ccc(N(C)C)cc2)C(=O)c2ccccc2C1=O,8%,-5%,-5%,-3%,0%
CC(=O)Nc1ccc(S(=O)(=O)N(C)CC(=O)NC2CCCC(C)C2C)cc1 (configuration not stated),x,10%,1%,1%,1%
CN(C)c1ccc(-c2nc3ccccn3c2Nc2ccc3c(c2)OCCO3)cc1,u,2.4µM*,x,x,x
Cc1ccc(S(=O)(=O)N2CCC(=O)N(C(COCc3ccccc3)Cc3ccccc3)CC2)cc1 (configuration not stated),-26%,3%,0%,-6%,-9%
SMILES,SMN2 splice enh,FLuc counter,NPC1 prom act,Rab9 promoter act,ELG1 genotox
CCN(CC)c1ccc(/C=N/N2C(=O)c3ccccc3C2=O)c(O)c1,u,u,21%,23%,-4%
Cn1ncc(Cl)c1C(=O)Nc1nc2ccc(Cl)cc2s1,3.5µM*,2.1µM*,3.2µM*,u,u
C=CCn1c(SCC(=O)Nc2ccccc2OC)nc2c([nH]c3ccccc32)c1=O,x,3%,0%,13%,16%
O=C(NCc1ccccc1)c1cnc(Cl)c(Cl)c1,x,-1%,-2%,12%,4%
O=C1C(C2=C(O)c3ccccc3C2=O)=Nc2ccccc21,-11%,1.9µM*,-19%,-28%,-3%
Cc1ccc(Cn2ccnc2C(=O)Nc2ccccc2)cc1,16µM*,7.6µM*,4µM*,1.6µM*,u

# Compound activity: PubChem BioAssay, National Center for Advancing Translational Sciences (NCATS)
